Screening results deposited in PubChem BioAssay by several laboratories.
CYP2C19 act = human CYP2C19 activators, primary screen, biochemical, luminescence; Cytochrome P450 2C19 (Homo sapiens), P33261; recombinant CYP2C19, luciferin-H EGE luminescence; stronger effect = higher value; 0 = fully inhibited enzyme, 1 = untreated enzyme; activation factor at 5 µM; 96,000 tested, under 10 active;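 active = activation factor of at least 2 at 5 µM in the primary screen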
Target sequence (P33261 whole entry, looked up): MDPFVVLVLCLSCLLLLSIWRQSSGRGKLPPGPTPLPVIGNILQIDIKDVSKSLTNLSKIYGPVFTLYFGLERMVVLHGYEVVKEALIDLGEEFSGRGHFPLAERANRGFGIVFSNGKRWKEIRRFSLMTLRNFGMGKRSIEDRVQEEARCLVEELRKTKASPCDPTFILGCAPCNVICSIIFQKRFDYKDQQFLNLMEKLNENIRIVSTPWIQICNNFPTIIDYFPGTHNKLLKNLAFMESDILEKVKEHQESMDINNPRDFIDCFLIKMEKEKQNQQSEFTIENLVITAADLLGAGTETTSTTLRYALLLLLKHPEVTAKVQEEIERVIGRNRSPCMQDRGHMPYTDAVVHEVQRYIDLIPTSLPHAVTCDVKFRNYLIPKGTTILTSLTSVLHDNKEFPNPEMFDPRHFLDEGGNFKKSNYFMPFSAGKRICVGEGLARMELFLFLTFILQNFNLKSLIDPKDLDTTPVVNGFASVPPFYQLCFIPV
sEH inhibitor = soluble epoxide hydrolase inhibitors, primary screen, biochemical, human sEH; Bifunctional epoxide hydrolase 2 (Homo sapiens), P34913; recombinant human sEH enzymatic activity assay; inhibition, % at 2 µM; actives 0.34% (n = 91,000); AID 707, 2007; in the data active = inhibition above about 80%
CYP2C19 inhib = blockers of cytochrome P450 2C19 activity – biochemical, luminescence, ADME assay, primary screen. P33261. CYP2C19 Supersomes, luciferin-H EGE luminescence, 30 min. inhibition, % at 5 µM. actives 21% (n = 96,000). AID 778, 2007;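 active = CYP2C19 inhibition above a set limit at 5 µM in the primary screen, cut at about 50% in these data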
CYP2C9 inh = blockers of cytochrome P450 2C9 activity – biochemical, luminescence, ADME assay, primary screen; CYP2C9 Supersomes, luciferin-H conversion; inhibition, % at 5 µM; actives 20% (n = 96,000); AID 777, 2007;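 active = blocking of liver enzyme CYP2C9 beyond about 50% at 5 µM, limit read from the data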
CYP2C9 act = human CYP2C9 activators, primary screen, biochemical, luminescence; Cytochrome P450 2C9 (Homo sapiens), P11712; recombinant CYP2C9, luciferin-H conversion; stronger effect = higher value; factor 1 = untreated enzyme, 0 = blocked; activation factor at 5 µM; actives 1.4% (n = 96,000); AID 1024, 2008;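 active = activation factor of 2 or more for CYP2C9 at a 5 µM dose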
sEH activator = soluble epoxide hydrolase activators, primary screen, biochemical, human sEH. purified human sEH enzymatic activity, activator screen. activation, % at 2 µM. actives 0.04% (n = 91,000); in the data active = activation above about 37%
Hits are given with their value; 0 = inactive; - = no result shown. Only some compounds are listed: those with a hit (about 27% of all), similar ones and a draw of the others.

SMILES	CYP2C19 act	sEH inhibitor	CYP2C19 inhib	CYP2C9 inh	CYP2C9 act	sEH activator
CCOC(=O)N1CCN(C/C(C)=C/c2ccccc2)CC1	0	0	61	65	0	0
Cc1ccc(C(=O)ONc2ccc(N=O)cc2)cc1	0	0	0	93	0	0
COc1ccc(-c2nnc3ccc(SC)nn23)cc1	0	0	0	0	0	0
Cc1cc(C(=O)C(=O)N(C)C)c(C)n1-c1ccc([N+](=O)[O-])cc1	0	0	72	0	0	0
Cc1noc(C)c1CSc1nc2ccccc2n1C	0	-	89	62	0	-
CCOC(=O)Cc1cc(=O)n2[nH]c(C)c(-c3ccccc3)c2n1	0	0	0	0	0	0
c1cncc(Oc2cccc(Oc3cccnc3)c2)c1	-	0	-	-	-	0
COc1ccc(/C=N/NC(=O)c2nc(Cl)c(Cl)c(N)c2Cl)cc1COc1ccccc1F	0	0	62	87	0	0
CCc1ccc(C(=O)Nc2cc3c(cc2Cl)OCCCO3)cc1	0	0	0	0	2.2	0
Cc1n[nH]c(C)c1C(=O)CC1(O)C(=O)N(CCc2ccccc2)c2ccc(Br)cc21 (configuration not stated)	0	0	56	66	0	0
COc1ccc(C(=O)c2ccccc2)cc1Br	0	0	0	0	2.2	0
C=CCn1c(O)c(N=NC(=O)CNC(=O)/C=C/c2ccco2)c2ccccc21	0	0	0	70.6	0	0
N/C(=N\OC(=O)CC1CCCCC1)c1ccccn1	0	0	0	0	0	0
CCCCC1CCC(C(=O)Nc2ccccc2)CC1 (configuration not stated)	0	0	0	0	0	0
COc1ccc(NCc2nnc(SCC(=O)Nc3ccccc3OC)o2)cc1	0	0	0	0	0	0
O=C(NC1CCS(=O)(=O)C1)C1CCCCN1S(=O)(=O)c1ccc(Cl)cc1 (configuration not stated)	0	0	0	91.3	0	0
COc1ccc(OC)c(S(=O)(=O)N2CCC(C(=O)NC(C)c3ccccc3)CC2)c1 (configuration not stated)	0	0	0	0	2.9	0
Cn1nc(-c2ccc(OCC(=O)Nc3cccnc3)cc2)c2ccccc2c1=O	0	0	0	71	0	0
CCCn1c(=O)c(C(=O)Nc2c(C)n(C)n(-c3ccccc3)c2=O)c(O)c2ccccc21	0	-	0	0	0	-
CCn1c(SCC(=O)Nc2cccc(F)c2)nc2c(c1=O)SC(C)C2 (configuration not stated)	-	0	-	-	-	0
Cn1c(OCc2ccc3c(c2)OCO3)nc2c1c(=O)n(Cc1ccc(Cl)c(Cl)c1)c(=O)n2C	0	0	0	80	0	0
CCC1CCc2c(sc3ncnc(N4CCOCC4)c23)C1 (configuration not stated)	0	0	89	0	0	0
CN(C)c1ccc(NC(=O)CC2NCCNC2=O)cc1 (configuration not stated)	0	0	0	0	0	0
Cc1cccc(Cc2c(C)nc3c(C(=O)NCc4ccco4)cnn3c2C)c1	0	0	50.2	56.5	0	0
O=C(CSc1n[nH]c(-c2ccccc2O)n1)N1CCCc2ccccc21	0	0	82	86	0	0
SMILES	CYP2C19 act	sEH inhibitor	CYP2C19 inhib	CYP2C9 inh	CYP2C9 act	sEH activator
COc1ccc(N2CCN(S(=O)(=O)c3ccc(Cl)c(C(F)(F)F)c3)CC2)cc1	0	0	0	0	0	0
CCn1c(=O)cc(SCC(=O)N2CCN(C(=O)c3ccco3)CC2)c2ccccc21	0	0	0	0	0	0
CSc1cccc(NC(=O)CSc2nc3ccccc3o2)c1	0	0	53.3	0	0	0
C=CCn1c(=N)c(C(=O)OC)cc2c(=O)n3cccc(C)c3nc21	0	-	0	0	0	-
Cn1c(SCc2nc3ccccc3[nH]2)nnc1-c1cccnc1	0	0	0	0	0	0
CCOc1ccc(Nc2nc(Cc3nnc(SCC(=O)NC4CCCCC4)n3C)cs2)cc1	0	0	79	91	0	0
O=C(O)c1cccc(NS(=O)(=O)c2cccc3nsnc23)c1	0	0	0	0	0	0
O=C(NCc1ccco1)C1CCCN(S(=O)(=O)c2cccc3nsnc23)C1 (configuration not stated)	0	-	0	0	0	-
COCc1nnc(NS(=O)(=O)c2ccc(Br)cc2)s1	0	0	0	57.4	0	0
CCN1CCN(C(=O)CS(=O)(=O)Cc2nc(-c3ccc(C)cc3)oc2C)CC1	0	-	0	0	0	-
O=C1Nc2ccccc2N=C(c2ccccc2)C1N1CCOCC1 (configuration not stated)	0	0	54	59	0	0
O=C(Cc1ccc(-n2cccc2)cc1)NCc1cccs1	0	0	0	0	0	0
CCc1ccc(CNc2ccc3c(c2)ncn3C)cc1	0	0	69.5	0	0	0
O=C(NCc1ccc2c(c1)OCO2)c1nn(-c2ccccc2)c(=O)c2ccccc12	0	0	87	94	0	0
CCCc1cc(Nc2cccc(OC)c2)n2ncnc2n1	0	0	55	0	0	0
Cc1ccc(-c2noc(-c3ccccc3C(=O)N3CCOCC3)n2)cc1	0	0	0	0	0	0
COc1ccc(-n2cnc3c(sc4nccc(N(C)C)c43)c2=O)cc1	0	0	0	0	0	0
Cc1cccc(-n2c(N)cc(=O)nc2SCC(=O)NC2CCCCC2)c1	0	0	0	0	0	0
CC(=NCc1ccco1)c1c(C)[nH]n(-c2nc3ccccc3s2)c1=O	0	0	0	0	0	0
COc1ccc(-c2onc(C)c2-c2ccccc2)c(O)c1	0	0	96.0	0	0	0
CCOC(=O)C1CCCN(CCCc2ccccc2)C1 (configuration not stated)	0	0	79.8	0	0	0
COc1cc(CNCc2cccs2)ccc1OCC(N)=O	0	0	0	0	0	0
Cc1ccc(C)c(NC(=O)CS(=O)(=O)c2cn(C)c3ccccc23)c1	-	0	-	-	-	0
Cc1nn(Cc2ccc(Br)cc2)c(C)c1NC(=O)c1nn(C)cc1Cl	0	0	0	60.9	0	0
CCOC(=O)C1CCN(C(=O)CSCCSCC(=O)N2CCC(C(=O)OCC)CC2)CC1	0	-	73.1	0	0	-
SMILES	CYP2C19 act	sEH inhibitor	CYP2C19 inhib	CYP2C9 inh	CYP2C9 act	sEH activator
COc1cccc(Nc2nc(=O)[nH]nc2C)c1	0	0	0	0	0	0
COc1ccc(CNC(=O)CSc2nnc(C)s2)cc1	0	-	0	0	0	-
COC(=O)c1ccc(Cl)c(NC(=O)c2ccc(-c3ccccc3)cc2)c1	0	0	0	0	0	0
O=C1/C(=C/c2ccc(F)cc2)SC(=S)N1Nc1ncc(C(F)(F)F)cc1Cl	0	0	0	0	0	0
COc1ccc(C(=O)O)cc1Nc1cc(C)nc2ncnn12	0	0	0	0	0	0
O=C(CN1CCN(Cc2ccccc2F)C1=O)NCCc1ccc(Cl)cc1	0	0	66	88	0	0
N#Cc1c(-c2ccccc2)cc(C2CC2)nc1N	0	-	80	0	0	-
Nc1nc(SCC(=O)NC2CCCCCC2)[nH]c(=O)c1-c1ccccc1	0	0	0	0	0	0
